# Experimental data reported in PubChem BioAssay.
# The source made the active and inactive calls. Unless noted, the rule behind the calls is not given here.
# Assays:
# [1] = test system: Wnt5a (protein binding on small-molecule microarray); experiment: Wnt5a binders on small-molecule microarray, primary screen, biophysical, 635/667 nm fluorescence (AID 1142); conditions: 635 nm fluorescence, higher = more signal;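 note: fluorescence read at 667 nm with signal to noise per printed feature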
# [2] = cell viability in Huh7 cells, primary screen, cytotoxicity control for HCV replication inhibitor project, CellTiter-Glo luminescence, basal, 48 h (AID 1143); conditions: Huh7 HCV replicon, higher = more signal, called active from +8 up or from −8 down;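 note: Huh7 hepatoma cells carrying a hepatitis C replication reporter with no stimulus; test concentration not given here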
# [3] = P. aeruginosa biofilm formation inhibitors, primary screen, PAO1 strain, BacTiter-Glo luminescence, LB-PBS (AID 1144); conditions: 12 h, higher = more signal
# [4] = CREB reporter modulators without forskolin, primary screen, cell-based, PC12, CRE-LacZ reporter, unstimulated (AID 1145); conditions: no forskolin, luminescence, 4.5 h, higher = more signal, called active from +8 up or from −8 down
# [5] = CREB reporter modulators under forskolin, primary screen, cell-based, PC12, CRE-LacZ reporter, forskolin-stimulated (AID 1146); conditions: luminescence, 4.5 h, higher = more signal, called active from +8 up or from −8 down;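 note: PC12 cells with 6xCRE LacZ reporter stimulated by forskolin 10 µM; beta-galactosidase reporter signal reflecting CREB driven transcription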
# [6] = target: Streptavidin (Streptomyces avidinii) (UniProt P22629); experiment: streptavidin binders on small-molecule microarray, primary screen, artefact control for SMM compound annotation, biophysical, 635/667 nm fluorescence (AID 1147); conditions: streptavidin binding, higher = more signal;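 note: signal reflects streptavidin binding to arrayed compounds as a control protein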
# Chain of Streptavidin (Streptomyces avidinii) (P22629 whole entry, looked up): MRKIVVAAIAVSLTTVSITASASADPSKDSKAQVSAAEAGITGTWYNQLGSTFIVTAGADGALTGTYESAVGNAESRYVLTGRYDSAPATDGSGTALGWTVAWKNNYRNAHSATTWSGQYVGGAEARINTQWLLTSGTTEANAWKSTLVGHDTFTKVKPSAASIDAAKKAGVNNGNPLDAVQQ
# [7] = small-molecule binders of probe aInhba, primary screen, biochemical, small-molecule microarray, 635/667 nm fluorescence (AID 1148); conditions: higher = more signal;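 note: score merges 667nm spot fluorescence with signal-to-noise for antibody binding to printed compounds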
# [8] = target: Torsin-1A (Homo sapiens) (UniProt O14656); experiment: torsin A binders from cell lysate, primary screen, small-molecule microarray, wild-type, 635/667 nm (AID 1149); conditions: COS7 hTOR1A-WT lysate, 635 nm fluorescence, higher = more signal
# Chain of Torsin-1A (Homo sapiens) (O14656 whole entry, looked up): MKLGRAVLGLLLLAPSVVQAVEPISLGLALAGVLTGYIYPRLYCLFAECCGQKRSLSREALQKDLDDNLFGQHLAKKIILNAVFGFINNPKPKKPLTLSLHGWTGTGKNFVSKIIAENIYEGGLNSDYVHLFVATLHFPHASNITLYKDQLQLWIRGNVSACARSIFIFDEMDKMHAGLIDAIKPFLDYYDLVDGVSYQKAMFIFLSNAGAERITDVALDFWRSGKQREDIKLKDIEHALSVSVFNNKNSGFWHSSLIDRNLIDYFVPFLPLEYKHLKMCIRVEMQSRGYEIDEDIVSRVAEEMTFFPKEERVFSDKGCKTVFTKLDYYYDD
# [9] = target: Torsin-1A (Homo sapiens) (UniProt O14656); experiment: small-molecule binders of mutant TOR1A in lysate, primary screen, cell lysate, small-molecule microarray, COS7 lysate, 635/667 nm fluorescence (AID 1150); conditions: COS7 hTOR1A mutant lysate, 635 nm fluorescence, higher = more signal;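 note: score pools 667 nm emission and signal to noise measuring lysate protein binding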
# [10] = test system: Sonic hedgehog protein (Shh); experiment: small-molecule binders of Shh protein, primary screen, biochemical, small-molecule microarray, 635/667 nm fluorescence (AID 1151); conditions: small-molecule microarray binding, 635 nm fluorescence; higher = more signal;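 note: Shh protein binding to compounds spotted on small-molecule microarray slides; score combines spot fluorescence intensity with signal-to-noise across triplicate slides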
# [11] = E. coli DRC41 culture turbidity changes, primary screen, E. coli filamentation inducer project, strain DRC41, OD650, 48 h (AID 1152);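 note: E. coli MC1000 strain DRC41 lacking acrAB efflux pump and sulA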; conditions: E. coli DRC41 (acrAB sulA), higher = more signal, called active from +8 up or from −8 down
# [12] = small-molecule binders of probe aLefty1, primary screen, biochemical, small-molecule microarray, 635/667 nm fluorescence (AID 1153); conditions: higher = more signal;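 note: score merges spot fluorescence with signal-to-noise ratio from the scanned slide images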
# [13] = PSAC antagonists in infected red cells, primary screen, cell-based, P. falciparum Indochina, OD700, 1 h (AID 1154); conditions: P. falciparum Indochina infected RBC osmotic lysis, higher = more signal, called active from +8 up or from −8 down
# [14] = PSAC antagonists in infected red cells, primary screen, cell-based, P. falciparum Indochina, OD700, 2 h (AID 1155);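 note: lysis reports solute entry through the parasite surface anion channel PSAC; channel blockers reduce lysis of infected cells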; conditions: P. falciparum Indochina infected erythrocytes, osmotic lysis OD700; higher = more signal, called active from +8 up or from −8 down
# [15] = osmotic lysis modulators in infected erythrocytes, primary screen, PSAC antagonist project, cell-based, P. falciparum Indochina, OD700, 3 h (AID 1156); conditions: higher = more signal, called active from +8 up or from −8 down
# [16] = PSAC antagonists in infected red cells, primary screen, cell-based, P. falciparum Indochina, OD700, 18 h (AID 1157); conditions: P. falciparum Indochina infected erythrocytes, osmotic lysis OD700, 18 h; higher = more signal, called active from +8 up or from −8 down
# [17] = modulators of S6 phosphorylation in cells, primary screen, cell-based, A549, cytoblot, luminescence, serum-stimulated (AID 1158); conditions: A549 phospho-S6 cytoblot, 5 h, higher = more signal;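 note: serum-stimulated A549 lung adenocarcinoma cells; signal is phosphorylated S6 detected by cytoblot immunostaining with HRP secondary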
# [18] = target: NADPH oxidase 2 (Homo sapiens) (UniProt P04839); experiment: NOX2-dependent H2O2 signal modulators, primary screen, NOX inhibitor project, cell-based, HEK293-NOX2, PMA-stimulated, Amplex Red fluorescence (AID 1159); conditions: 45 min, higher = more signal, called active from +8 up or from −8 down; note: test concentration not given here
# Chain of NADPH oxidase 2 (Homo sapiens) (P04839 whole entry, looked up): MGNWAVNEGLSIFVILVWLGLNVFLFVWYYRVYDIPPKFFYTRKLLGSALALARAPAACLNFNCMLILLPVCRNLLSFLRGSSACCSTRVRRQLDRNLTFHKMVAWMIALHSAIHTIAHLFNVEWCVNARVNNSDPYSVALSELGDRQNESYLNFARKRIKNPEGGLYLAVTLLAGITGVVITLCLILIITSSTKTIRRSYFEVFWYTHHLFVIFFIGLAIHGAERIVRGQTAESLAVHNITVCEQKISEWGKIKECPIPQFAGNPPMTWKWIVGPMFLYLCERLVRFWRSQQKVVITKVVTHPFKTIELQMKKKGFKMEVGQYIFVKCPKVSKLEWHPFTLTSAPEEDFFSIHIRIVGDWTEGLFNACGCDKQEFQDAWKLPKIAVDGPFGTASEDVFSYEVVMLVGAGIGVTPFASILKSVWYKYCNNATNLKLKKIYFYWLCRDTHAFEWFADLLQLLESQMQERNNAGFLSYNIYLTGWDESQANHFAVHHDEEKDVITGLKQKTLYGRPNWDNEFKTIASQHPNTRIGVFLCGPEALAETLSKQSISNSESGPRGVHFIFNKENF
# [19] = target: NADPH oxidase 4 (Homo sapiens) (UniProt Q9NPH5); experiment: NOX4-dependent H2O2 signal modulators, primary screen, NOX inhibitor project, cell-based, HEK293-NOX4, tetracycline-induced, Amplex Red fluorescence (AID 1160); conditions: 45 min, higher = more signal, called active from +8 up or from −8 down
# Chain of NADPH oxidase 4 (Homo sapiens) (Q9NPH5 whole entry, looked up): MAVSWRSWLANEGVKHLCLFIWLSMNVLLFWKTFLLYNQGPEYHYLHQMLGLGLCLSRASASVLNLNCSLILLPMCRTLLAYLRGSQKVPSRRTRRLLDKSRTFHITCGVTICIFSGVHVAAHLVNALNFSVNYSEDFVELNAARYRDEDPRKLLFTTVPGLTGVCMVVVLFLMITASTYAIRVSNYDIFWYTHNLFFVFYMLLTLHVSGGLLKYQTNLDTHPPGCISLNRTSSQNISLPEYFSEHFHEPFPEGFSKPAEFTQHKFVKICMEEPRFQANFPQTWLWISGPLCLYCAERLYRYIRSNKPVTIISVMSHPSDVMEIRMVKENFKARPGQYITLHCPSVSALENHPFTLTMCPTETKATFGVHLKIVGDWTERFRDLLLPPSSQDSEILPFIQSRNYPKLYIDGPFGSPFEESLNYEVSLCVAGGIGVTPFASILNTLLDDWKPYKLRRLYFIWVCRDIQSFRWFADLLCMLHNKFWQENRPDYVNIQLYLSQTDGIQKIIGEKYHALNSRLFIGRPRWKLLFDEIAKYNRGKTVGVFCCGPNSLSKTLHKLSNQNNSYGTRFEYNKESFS
# [20] = target: NADPH oxidase 5 (Homo sapiens) (UniProt Q96PH1); experiment: NOX5-dependent H2O2 signal modulators, primary screen, NOX inhibitor project, cell-based, HEK293-NOX5, Amplex Red fluorescence (AID 1161); conditions: HEK293-NOX5, ionomycin, 45 min, higher = more signal
# Chain of NADPH oxidase 5 (Homo sapiens) (Q96PH1 whole entry, looked up): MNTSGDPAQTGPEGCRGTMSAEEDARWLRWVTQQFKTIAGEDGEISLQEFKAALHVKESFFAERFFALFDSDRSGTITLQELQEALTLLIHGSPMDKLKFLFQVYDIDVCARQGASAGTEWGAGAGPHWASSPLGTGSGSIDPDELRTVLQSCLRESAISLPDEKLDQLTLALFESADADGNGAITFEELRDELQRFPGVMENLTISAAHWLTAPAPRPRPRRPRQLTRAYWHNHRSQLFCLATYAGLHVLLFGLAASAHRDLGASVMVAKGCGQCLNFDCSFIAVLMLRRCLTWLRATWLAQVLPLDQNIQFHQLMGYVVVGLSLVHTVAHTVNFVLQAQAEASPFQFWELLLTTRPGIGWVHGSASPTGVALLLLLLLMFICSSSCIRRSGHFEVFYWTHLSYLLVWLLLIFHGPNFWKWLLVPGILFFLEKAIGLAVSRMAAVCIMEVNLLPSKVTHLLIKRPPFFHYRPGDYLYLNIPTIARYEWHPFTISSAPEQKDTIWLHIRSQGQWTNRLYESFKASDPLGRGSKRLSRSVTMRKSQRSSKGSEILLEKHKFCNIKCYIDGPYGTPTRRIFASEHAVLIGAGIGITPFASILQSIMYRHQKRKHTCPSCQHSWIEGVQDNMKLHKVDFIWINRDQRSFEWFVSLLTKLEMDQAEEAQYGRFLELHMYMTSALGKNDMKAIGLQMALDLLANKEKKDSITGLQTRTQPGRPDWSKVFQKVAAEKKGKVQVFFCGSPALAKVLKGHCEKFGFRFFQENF
Structure (SMILES),composite z-score [1],z-score [2],z-score [3],z-score [4],z-score [5],composite z-score [6],composite z-score [7],composite z-score [8],composite z-score [9],composite z-score [10],z-score [11],composite z-score [12],z-score [13],z-score [14],z-score [15],z-score [16],z-score [17],z-score [18],z-score [19],z-score [20]
O=P(NCC1(CC2(c3ccccc3)CO2)CC1)(c1ccccc1)c1ccccc1 (stereo not given),-0.402,-0.814 (inactive),0.318 (inactive),0.197 (inactive),1.13 (inactive),-0.767,-0.0448,-0.87,-0.754,-1.41,-0.569 (inactive),0.315,0.0174 (inactive),-0.505 (inactive),0.424 (inactive),0.297 (inactive),-0.242,-0.024 (inactive),0.266 (inactive),-2.9
COc1ccc([Si](C)(C)[C@H]2[C@H](CC(=O)N(CCO)Cc3ccccc3)O[C@@]3(C(=O)N(Cc4cccc(N5C(=O)c6cccc7cccc5c67)c4)c4ccccc43)[C@@H]2C)cc1,0.353,-4.87 (inactive),-0.188 (inactive),1.09 (inactive),-1.14 (inactive),0.544,-0.101,0.871,0.27,1.61,1.33 (inactive),-0.0507,13.2 (active),0.787 (inactive),-0.924 (inactive),-0.34 (inactive),2.67,0.38 (inactive),0.39 (inactive),1.83
C=CC[C@@]1(C(=O)NCCN2CCOCC2)N=C(c2ccc(OCCCO)cc2)O[C@@H]1c1ccccc1CN=[N+]=[N-],0.13,-4.2 (inactive),-0.557 (inactive),0.526 (inactive),-1.22 (inactive),0.349,-0.197,0.598,1.16,-0.0578,-0.121 (inactive),0.0193,24.4 (active),13.4 (active),2.29 (inactive),0.203 (inactive),1.15,-0.842 (inactive),0.908 (inactive),-0.701
CCCC[C@H]1C[C@@H]1[C@@H]1N(P(=O)(c2ccccc2)c2ccccc2)[C@](CO)(c2ccccc2)CC12CC2,0.326,-3.16 (inactive),0.76 (inactive),-0.561 (inactive),-1.24 (inactive),1.15,0.0403,-0.57,0.515,-1.36,-2.52 (inactive),0.394,4.95 (inactive),0.761 (inactive),2.01 (inactive),0.985 (inactive),0.353,-0.339 (inactive),1.08 (inactive),-2.29
COCCn1c(C(=O)N2CCCC2)cc2c1C[C@H]1CN(C(=O)c3ccccc3)[C@@](Cc3ccc(OC)cc3)(C(=O)OC)[C@@H]21,0.644,-1.54 (inactive),-0.2 (inactive),-0.751 (inactive),0.699 (inactive),2.01,0.739,-0.141,1.29,-0.89,0.223 (inactive),1.15,2.9 (inactive),-0.51 (inactive),-0.778 (inactive),-1.96 (inactive),2.69,0.121 (inactive),0.435 (inactive),-4.54
CC(c1ccccc1)C(O)C1C=CC2C(=O)N(c3ccccc3)C(=O)C2N1Nc1ccccc1F (stereo not given),0.0426,-2.63 (inactive),-1.29 (inactive),0.173 (inactive),0.406 (inactive),0.527,-0.125,-0.468,0.0393,-0.0558,0.207 (inactive),0.0146,0.784 (inactive),-0.11 (inactive),-0.597 (inactive),-0.865 (inactive),0.0297,-0.652 (inactive),-0.714 (inactive),0.381
COc1ccc([Si](C)(C)[C@@H]2[C@@H](CCO)O[C@]3(C(=O)N(Cc4ccc(N5C(=O)c6cccc7cccc5c67)cc4)c4ccccc43)[C@H]2C)cc1,-0.404,-6.09 (inactive),-0.0686 (inactive),4.11 (inactive),0.201 (inactive),-0.376,-0.0791,-0.565,-0.535,0.0554,0.317 (inactive),0.0355,3.28 (inactive),3.22 (inactive),0.146 (inactive),2.22 (inactive),-0.511,0.806 (inactive),0.417 (inactive),2.96
COCC1=C([C@H](O)CCc2ccccc2)[C@H](CO)[C@@H]2C(=O)N(Cc3ccccc3)C(=O)[C@@H]2C1,0.0713,-0.979 (inactive),-0.771 (inactive),0.586 (inactive),-0.0417 (inactive),-0.0218,-0.0759,-0.305,0.767,1.03,1.72 (inactive),-0.194,15.3 (active),2.04 (inactive),0.23 (inactive),0.477 (inactive),0.24,-0.543 (inactive),0.21 (inactive),-0.0312
Cc1ccc(S[C@]2(C(=O)NCCN3CCOCC3)CC(=O)N(C3CCCCC3)[C@@H]2c2ccc(CO)cc2)cc1,-0.0482,-0.0065 (inactive),0.314 (inactive),0.802 (inactive),0.893 (inactive),0.893,0.0422,0.18,0.783,0.318,-0.288 (inactive),0.136,1.47 (inactive),0.502 (inactive),0.512 (inactive),0.377 (inactive),-0.667,0.444 (inactive),1 (inactive),0.923
